Test results reported in PubChem BioAssay AID588727 (Southern Research Specialized Biocontainment Screening …, 2011).
In all, about 350,000 compounds went through this assay and about 450 (0.13%) were called active. How the calls were made is not given here. A selection follows. Measured potencies and affinities stand elsewhere.

Test: inhibitors of VEEV TC-83 cytopathic effect, confirmation, Vero cells (AID 588727)
Conditions: VEEV TC-83 cytopathic effect inhibition, at 20 µM; active compounds read high unless noted

Structure (SMILES)	inhibition
C=CCn1c(SCC(=O)c2cccs2)nc2sc(C)cc2c1=O	5.28% (inactive)
Cc1sc2nc(SCC(=O)c3cccs3)n(Cc3ccco3)c(=O)c2c1C	0.85% (inactive)
CCOCCCNC(=O)c1cn(C)c(=O)c2cc(OC)c(OC)cc12	2.15% (inactive)
c1ccc(C(c2c[nH]c3ccccc23)c2c[nH]c3ccccc23)nc1	6.07% (inactive)
COC(=O)c1sccc1NC(=O)c1c(-c2ccccc2)noc1C	0.71% (inactive)
CCOCc1nnc(NC(=O)c2c(-c3ccccc3)noc2C)s1	2.18% (inactive)
CCC(CC)c1nnc(NC(=O)c2c(-c3ccccc3)noc2C)s1	inactive
CCOC(=O)c1c(-c2cccc(C)c2)csc1NC(=O)C1CC=CCC1C(=O)O (stereo not drawn)	1.95% (inactive)
CCOC(=O)c1c(-c2ccc(F)cc2)csc1NC(=O)c1c(-c2ccccc2)noc1C	9.91% (inactive)
COC(=O)c1c(-c2ccccc2)noc1C	inactive
Cn1c(=O)c2c(nc(OCc3cccnc3)n2Cc2c(F)cccc2Cl)n(C)c1=O	inactive
Cc1ccc(NC(=O)C2CC(=O)N(c3ccc4c(c3)OCCO4)C2)nc1 (stereo not drawn)	0.81% (inactive)
COc1ccc(NC(=O)c2cc(S(=O)(=O)Nc3ccc(OC)cc3)cs2)cc1	1.17% (inactive)
O=C1CCc2cc(S(=O)(=O)N3CCC(C(=O)NC4CCCCCCC4)CC3)ccc2N1	0.11% (inactive)
CC1CCCCN1C(=O)CSc1nc(N)cc(=O)[nH]1 (stereo not drawn)	0.79% (inactive)
COC(=O)Cc1ccc(NC(=S)NCCSc2ccc(C)cc2)cc1	0.04% (inactive)
CCOC(=O)c1cnc(N2CCOCC2)[nH]c1=O	inactive
O=c1ccc(Cl)cn1Cc1ccccc1F	0.68% (inactive)
CCCNC(=O)CSc1nnc(NC(=O)C2CC(=O)N(c3ccccc3OC)C2)s1 (stereo not drawn)	0.13% (inactive)
CN(C)CCCNc1nc(N)c([N+](=O)[O-])c(NC2CCCCC2)n1	1.04% (inactive)
Nc1nc(NCCO)nc(NC2CCCCC2)c1[N+](=O)[O-]	3.17% (inactive)
OCC1CCCCN1C(=S)NCc1ccco1 (stereo not drawn)	2.33% (inactive)
O=C(NNC(=O)c1ccc2ccccc2c1)c1cccc(F)c1	0.5% (inactive)
COc1ccccc1NS(=O)(=O)c1ccc(C(=O)N2CCN(c3ccccn3)CC2)cc1	12.1% (inactive)

Structure (SMILES)	inhibition
COc1cc2cc(CN(CCO)S(=O)(=O)c3ccccc3)c(=O)[nH]c2cc1OC	2.19% (inactive)
CCOC(=O)C(CC)n1cnc2sc3c(c2c1=O)CCC3 (stereo not drawn)	2.46% (inactive)
CCc1ccc(/C=C/C(=O)c2cc(Br)ccc(=O)c2O)cc1	2.12% (inactive)
COc1ccc(/C=C/C(=O)c2cc(Cl)cc(Cl)c2O)c(OC)c1	0.43% (inactive)
CN(C)/C=C/C(=O)/C=C/c1ccc(Cl)cc1Cl	inactive
CCNc1ccc(Br)cc(C(=O)/C=C/c2ccccc2Cl)c1=O	2.29% (inactive)
CC(=O)Nc1ccc(S(=O)(=O)Nc2ccc3c(c2)OCO3)cc1	inactive
Cc1ccc(-c2cc(C(=O)NCCCn3ccnc3)c3ccccc3n2)s1	10.3% (inactive)
CC(OC(=O)Cn1cnc2ccccc2c1=O)C(=O)N(C)c1ccccc1 (stereo not drawn)	1.86% (inactive)
Cc1cc(SCC(=O)c2cc3ccccc3o2)nc2ccccc12	inactive
COc1ccc(NC(=O)CSc2nc3ccccc3c(=O)n2CCC(=O)N2CCCCC2)cc1	10.7% (inactive)
CCN(C(=O)c1cccc(Br)c1)c1ccccc1	1.28% (inactive)
CCC(=O)Nc1nonc1-c1nc2ccccc2n1CC(C)C	0.38% (inactive)
CC(=O)Nc1nonc1-c1nc2ccccc2n1CCC(C)C	2.19% (inactive)
CCn1c(-c2nonc2NC(=O)c2ccccc2)nc2ccccc21	inactive
N#CCCn1c(-c2nonc2NC(=O)c2ccccc2Cl)nc2ccccc21	inactive
CCOc1ccccc1Nc1ccnc2cc(Cl)ccc12	0.76% (inactive)
C=C1CCN([C@@H](Cc2ccccc2)C(=O)NC2CCN(Cc3ccccc3)CC2)S(=O)(=O)c2ccccc21	inactive
CCCN1C2CCCC1CC(NC(=O)c1ccc(Br)cc1)C2 (stereo not drawn)	0.23% (inactive)
CCN(CC)S(=O)(=O)c1ccc(Cl)c(C(=O)OCC(=O)c2c(N)n(C)c(=O)n(C)c2=O)c1	2.96% (inactive)
COCCCNC(=O)c1cc(C(=O)Cc2ccccc2)c[nH]1	0.38% (inactive)
O=C(CCn1c(=S)oc2ccccc21)Nc1cccc(O)c1	1.38% (inactive)
COc1ccc(C2c3[nH]c4ccccc4c3CCN2C(=O)c2ccc(=O)n(C)n2)c(F)c1 (stereo not drawn)	1.1% (inactive)
COc1ccc(C2c3[nH]c4ccccc4c3CCN2C(=O)c2cn3ccccc3n2)c(F)c1 (stereo not drawn)	8.94% (inactive)
